Assay results reported in PubChem BioAssay (NCATS).
Records with an inconclusive call do not appear. Activity calls are given as the source filed them. Calls come from the whole dose curve; as a rule, active = well fitted cell-killing curve with a large enough effect; inconclusive = small, poorly fitted or top-dose-only effect; inactive = flat fitted curve, though single readings scatter.

What was measured:
[1] = Cell Viability - H-4-II-E (AID 543); note: nearly all actives have a fitted effect of over 35% in size
Summary of the method: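 CellTiter-Glo luminescence (intracellular ATP) measured after 40 h compound exposure at 37 °C in H-4-II-E rat hepatoma cells seeded at 1500/well. Values are AC50s fitted with the standard Hill equation.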

[2] = Cell Viability - SH-SY5Y (AID 544); note: nearly all actives have a fitted effect of over 55% in size
Summary of the method: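 Cytotoxicity measured via ATP-dependent luciferase luminescence (CellTiter-Glo) following 40 h, 37 °C exposure of 1500 SH-SY5Y cells per well. Concentration-response data were fitted with the standard Hill equation to give AC50.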

[3] = Cell Viability - Renal Proximal Tubule (AID 545); note: nearly all actives have a fitted effect of over 40% in size
Summary of the method: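 Viability taken as intracellular ATP (CellTiter-Glo luminescence) after 40 hr, 37 °C compound treatment of primary proximal tubule cells from rat kidney, 1000 cells/well; Hill-equation fits of qHTS concentration-response data gave AC50.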

Measured: outcome
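Note: cells exposed to compound for 40 hours.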

Cc1ccc(N)cc1O
inactive: all assays above

CC(=O)O[C@@H]1CC(C)=C2[C@H]1[C@H](C)CC[C@H]2/C=C(\C)C(=O)O
inactive: all assays above
